Shown are actives, neighbours in structure and some others; about 0.5% of the full set was active somewhere.
AddAB inh = less growth of phage-infected E. coli with AddAB; 330,000 tested, 0.29% active; inhibition, % at 11.9 µM; AID 435030; E. coli expressing H. pylori AddAB, absorbance growth; in the data active = inhibition above about 12%;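 also: 0% = vehicle wells of infected cells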
E coli growth-1 = counter-screen for AddAB inhibitors: E. coli growth inhibition; 330,000 tested, 0.27% active; inhibition, % at 11.9 µM; E. coli V3065 growth, OD600 absorbance, 18 h;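 active = inhibition above the campaign's mean inhibition across all tested compounds plus 3 SD, cut at about 9.9% in these data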;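 also: uninfected addAB+ strain grown without phage in ampicillin broth; 0% = DMSO wells and 100% = ciprofloxacin 0.95 µg/ml wells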
Tat transport = E. coli Tat transport inhibition; AID 488895; inhibition, % at 10 µM; 340,000 tested, 0.036% active; E. coli MC4100 TorA-mCherry Tat export, fluorescence;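 active = mean replicate inhibition at least 50% and at least half of replicates individually reaching 50%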;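 also: exported cargo escapes ClpAP degradation while cytoplasmic cargo is degraded and loses fluorescence; 0% = median of neutral control wells and 100% = median of NaSCN control wells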
phage Ecoli inh = E. coli growth loss with phage present. growth absorbance. inhibition, % at 11.9 µM. 360,000 tested, 0.26% active. AID 651602; in the data active = inhibition above about 11%
E coli growth-2 = E. coli growth inhibition; Escherichia coli growth, OD600, 23 h; stronger effect = lower value; 330,000 tested, 0.21% active; AID 1053175; OD600 absorbance (test concentration not listed);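 active = OD600 absorbance below the run mean of sample wells minus 3.6 SD, in any replicate, cut at about 0.56 in these data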
AddAB confirm = growth loss of T4-infected E. coli expressing H. pylori AddAB, confirmed. shares compounds with AddAB inh. E. coli V3065 expressing H. pylori AddAB, T4 phage, OD; T4 phage with gene 2 nonsense mutations. inhibition, % at 11.9 µM. 880 tested, 64% active;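 active = mean inhibition above a set limit taken from the earlier primary screen, cut at about 13% in these data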;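 also: higher means less bacterial growth since AddAB block lets phage replicate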
RecBCD counter = reduces growth of phage-infected RecBCD+ E. coli, AddAB inhibitor counter-screen; inhibition, % at 11.9 µM; shares compounds with AddAB inh; E. coli V66 + mutant T4 phage, OD growth; 880 tested, 73% active;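 active = mean inhibition above the mean of solvent-only control wells plus 3 SD, cut at about 4% in these data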;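 also: optical density read after an 18 h incubation at 37 °C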
bact viab count = reduces bacterial viability, AddAB inhibitor counter-screen; shares compounds with AddAB inh; absorbance (AddAB counterscreen); inhibition, % at 11.9 µM; 880 tested, 35% active; AID 488956; in the data active = inhibition above about 25%
Starred values were filed as active, the others as inactive.

`Cc1ccc(C2C(=C(O)c3ccc(Br)cc3)C(=O)C(=O)N2Cc2ccco2)o1` (stereo not drawn) gave E coli growth-2 0.72.
`O=Cc1c(-c2ccc(F)cc2)nc2ccccn12` gave AddAB inh 98*, E coli growth-1 97*, Tat transport 1, phage Ecoli inh 1, E coli growth-2 0.7, AddAB confirm 0, RecBCD counter 1 and bact viab count -2.
Fc1cccc(C2NN=C(c3ccccc3)S2)c1 (stereo not drawn) was read as AddAB inh 1, E coli growth-1 2, Tat transport -3, phage Ecoli inh 1 and E coli growth-2 0.73.
CS(=O)(=O)N1c2ccccc2[C@@]2(Br)CC3C(=O)NC(Cc4ccccc4)C(=O)N3C12 (stereo partly drawn) was read as E coli growth-2 0.69.
For O=[N+]([O-])c1ccc(Nc2ccccc2)c2nonc12 the results were AddAB inh 2, E coli growth-1 0, Tat transport -7 and phage Ecoli inh 0.
O=C(CN1CCCc2ccccc21)N/N=C/c1c(O)ccc2ccccc12 was read as AddAB inh 15*, E coli growth-1 11*, Tat transport -6, phage Ecoli inh 8, AddAB confirm 2, RecBCD counter 5.3* and bact viab count 0.
Screening CCc1nnc(NS(=O)(=O)c2ccc(NC=CC(=O)c3ccc(C)cc3)cc2)s1 returned E coli growth-2 0.68.
For O=C(O)c1ccc(N/N=C/C=C/c2ccc([N+](=O)[O-])o2)cc1 the results were AddAB inh 14*, E coli growth-1 9, Tat transport 1, phage Ecoli inh 8, AddAB confirm 31*, RecBCD counter 4 and bact viab count 9.
Screening CCOc1ccc(NC(=S)N2CCn3c(nc4ccccc43)C2)cc1 returned AddAB inh 21*, E coli growth-1 13*, AddAB confirm 28*, RecBCD counter 19* and bact viab count 24.
For O=[N+]([O-])c1ccccc1Nc1c2ccccc2nc2ccccc12 the results were AddAB inh 4, E coli growth-1 1, Tat transport 2, phage Ecoli inh 1 and E coli growth-2 0.66.
`Nc1ncncc1-c1ccc([N+](=O)[O-])cc1` gave AddAB inh 4, E coli growth-1 2, Tat transport 22, phage Ecoli inh 1 and E coli growth-2 0.36*.
`Cc1cc(Cl)ccc1OCCCC(=O)NNC(=O)c1ccccc1O` gave AddAB inh 17*, E coli growth-1 8, Tat transport 2, phage Ecoli inh 10, E coli growth-2 0.71, AddAB confirm 8, RecBCD counter 8.7* and bact viab count 8.
CC(C)(C)NC(=O)C1CN(Cc2cccnc2)CCN1CC(O)CC(Cc1ccccc1)C(=O)NC1c2ccccc2CC1O (stereo not drawn) was read as E coli growth-2 0.64.
Screening Cc1ccc(C)n1-c1nnc(N2CCC(C(=O)N3CCN(C)CC3)CC2)s1 returned AddAB inh 4, E coli growth-1 -3, Tat transport -5, phage Ecoli inh 3 and E coli growth-2 0.75.
`O=[N+]([O-])c1ccc(/C=N/n2cnc3ccccc32)s1` gave AddAB inh 15*, E coli growth-1 9, Tat transport -25, phage Ecoli inh 7, AddAB confirm 98*, RecBCD counter 5.9* and bact viab count 20.
Screening C(=NNc1nncc2ccccc12)c1ccccn1 returned E coli growth-2 0.49*.
Screening N#C/C(=C\c1ccc(Sc2ccccc2)o1)c1nc2ccccc2[nH]1 returned AddAB inh 1, E coli growth-1 1, Tat transport 7, phage Ecoli inh 2 and E coli growth-2 0.69.
C=CCCC(Cc1ccc(F)cc1)C(=O)OCC1CCCN1C(=O)C(CC=C)CC(=O)NCCO (stereo not drawn) was read as E coli growth-2 0.71.
Screening CCOC(=O)c1cn(CC)c2cc(N3CCSCC3)c(F)cc2c1=O returned AddAB inh 75*, E coli growth-1 83*, Tat transport 38, phage Ecoli inh 7, E coli growth-2 0.46*, AddAB confirm 97*, RecBCD counter 1 and bact viab count 11.
`Cc1nn(-c2ccccc2)c(N2CCCC2)c1/C=N/NC(=O)c1ccccc1O` gave AddAB inh 3, E coli growth-1 2, Tat transport 2 and phage Ecoli inh -1.
Screening Cc1ccc(NC(=O)Cn2cnc3ccccc32)cc1C returned AddAB inh 14*, E coli growth-1 14*, Tat transport -14, phage Ecoli inh 7, E coli growth-2 0.68, AddAB confirm 20*, RecBCD counter 14* and bact viab count 11.
`S=C(NCCCc1ccccc1)Nc1ccccc1` gave Tat transport -5, phage Ecoli inh -1 and E coli growth-2 0.68.
For Cc1cccnc1NC(=O)c1ccc([N+](=O)[O-])o1 the results were AddAB inh 92*, E coli growth-1 24*, Tat transport -5, phage Ecoli inh 12*, E coli growth-2 0.58, AddAB confirm 91*, RecBCD counter 12* and bact viab count 24.
CC1C=C(C(=O)NC2CC2)OC(OCc2ccc(CO)cc2)C1 (stereo not drawn) was read as E coli growth-2 0.67.
CC(C)Nc1ccc(Nc2ccnc3cc4ccccc4cc23)cc1 was read as AddAB inh 5, E coli growth-1 5, Tat transport -1, phage Ecoli inh 9 and E coli growth-2 0.6.
Screening CC1CCN(C(=O)CCC(=O)N2CC(C)Oc3ccccc32)CC1 (stereo not drawn) returned AddAB inh 99*, E coli growth-1 32*, Tat transport -10, phage Ecoli inh 3, E coli growth-2 0.73, AddAB confirm -3, RecBCD counter 1 and bact viab count -2.
For FC(F)(F)c1cccc(CNC(=S)Nc2ccccc2)c1 the results were AddAB inh 3, E coli growth-1 3, Tat transport 9, phage Ecoli inh 5 and E coli growth-2 0.6.
